Screening data: PubChem BioAssay, several laboratories
CCHF vOTU inh-1: CCHFV vOTU protease inhibition; inhibition, % at 11.5 µM; AID 651958; actives 0.55% (n = 370,000); Pep-AMC fluorescence; note: 0% = vehicle wells with enzyme and 100% = no enzyme wells
DUSP3 inh: DUSP3 (human) phosphatase inhibition; P51452; recombinant VHR phosphatase, pNPP absorbance; inhibition, % at 13.3 µM; actives 0.52% (n = 290,000); AID 1654; in the data active = inhibition above about 50%
Target sequence (P51452 whole entry, looked up): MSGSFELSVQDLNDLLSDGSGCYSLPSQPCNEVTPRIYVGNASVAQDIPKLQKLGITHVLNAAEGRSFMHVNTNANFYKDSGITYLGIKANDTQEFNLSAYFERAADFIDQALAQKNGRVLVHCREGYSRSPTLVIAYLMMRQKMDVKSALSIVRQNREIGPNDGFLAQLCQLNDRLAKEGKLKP
Mtb hypoxia rep: Mtb hypoxia fluorescent reporter inhibition; M. tuberculosis hypoxia-regulated fluorescent reporter, fluorescence; fluorescence inhibition, % (test concentration not listed); actives 0.1% (n = 300,000); in the data active = fluorescence inhibition mostly above about 23%, no sharp cut-off; inactive = mostly below about 17%
SARS 3CLpro inh: SARS-CoV 3CLpro protease inhibition; P0C6X7; recombinant SARS-CoV 3CLpro, quenched FRET peptide cleavage; inhibition, % at 6 µM; actives 0.14% (n = 290,000); in the data active = inhibition above about 12%
SSB-PriA inh: K. pneumoniae PriA-SSBct interaction inhibition; AlphaScreen SSBct-PriA binding, biotinylated peptide; inhibition, % at 33 µM; actives 0.6% (n = 430,000); AID 1272365; in the data active = inhibition mostly above about 37%, no sharp cut-off; inactive = mostly below about 20%;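 note: plate controls were negative control peptide for no effect and reference peptide for full effect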
CCHF vOTU inh-2: confirmation of CCHF virus vOTU protease inhibitors. inhibition, % at 11.5 µM. shares compounds with CCHF vOTU inh-1. Recombinant CCHFV vOTU, Pep-AMC fluorescence. actives 17% (n = 1,900)
* marks the source's active call; other numbers are inactive results; . = not tested or not shown. This is a sample that favours compounds with a hit; in the whole collection about 1.3% have one here. Cut-off read from the data, not from the text of the source, unless noted: active = inhibition above about 30%; inactive = the rest.

SMILES	CCHF vOTU inh-1	DUSP3 inh	Mtb hypoxia rep	SARS 3CLpro inh	SSB-PriA inh	CCHF vOTU inh-2
Cc1ccc(S(=O)(=O)Nc2nc3c(s2)C(=O)CC(C)(C)C3)cc1	30*	17	-1	-7	-16	-11
NC1=C(Br)C(=O)c2ncccc2C1=O	107*	.	.	.	5	94*
Cc1cc(C)cc(N=c2c([N+](=O)[O-])nn(-c3cccc(Cl)c3)n2O)c1	4	25	16	-2	36	.
N#Cc1nc(-c2ccccc2F)oc1N1CCCCC1	-127	6	0	-1	14	.
O=c1c(=Nc2ccccc2O)c(=O)c2ccccc12	49*	1	.	3	0	-1
N#Cc1cc([N+](=O)[O-])ccc1NC(=O)CSc1n[nH]c(=O)n1C1CC1	32*	.	1	.	-14	-15
O=C(NC1(O)C(=O)c2ccccc2C1=O)c1ccccc1	49*	1	.	3	3	31*
O=C(c1cccs1)N1N=C(c2ccccc2)C[C@H]1c1ccc2nccnc2c1	.	.	.	.	-1	.
O=C(NC1(O)C(=O)c2ccccc2C1=O)c1c(Cl)cccc1Cl	62*	21	2	2	23	14
O=S(=O)(c1ccc(Cl)c(C(F)(F)F)c1)N1CCCC1	.	.	.	.	-13	.
Cc1cc(C(F)(F)F)nc(SCc2ccc(C(=O)O)o2)n1	41*	25	9	0	-24	-10
CC1CCN(C(=O)c2ccc(CNS(=O)(=O)c3ccc(C(C)(C)C)cc3)cc2)CC1	33*	.	9	.	4	-2
COc1cc2c(cc1OC)C(C)N(C(=O)c1ccc(C)o1)CC2 (stereo not given)	1	2	7	-2	5	.
O=C1NC(Cc2ccc(O)cc2)c2nc3cc(F)c(F)cc3c(=O)n2-c2cc3ccccc3cc21 (stereo not given)	30*	.	.	.	.	-17
CCS(=O)(=O)c1ccc(O)c(NC(=O)c2cc(-c3ccccn3)nc3ccccc23)c1	32*	.	-1	.	6	-17
Cc1cc(C)c(NC(=O)COC(=O)c2ccc([N+](=O)[O-])s2)c(C)c1	54*	10	5	-2	-1	-17
Cc1ccc(C2CC(=O)N3CN(c4ccc(Br)cc4)CSC3=C2C#N)o1 (stereo not given)	30*	11	3	6	-5	-1
C=CCSC1=N/C(=C\c2cccnc2)C(=O)N1c1ccc(OC)cc1	7	12	9	-5	-4	.
COC(=O)[C@]12C[C@H](CC(=O)NCc3cccc(C(F)(F)F)c3)C(=O)N(Cc3ccco3)C1=C[C@H](C(C)C)O[C@@H]2C1CC1	31*	.	.	.	.	0
Cc1ccc(OCc2cc(C(=O)N3CCC(C(O)C(C)C)CC3)no2)cc1C (stereo not given)	33*	-15	5	-1	-5	-9
CCOC(=O)c1sc(-c2ccccc2)cc1NC(=O)CCS(=O)(=O)c1ccc(OC)cc1	.	.	.	.	-3	.
O=C(c1cccs1)N1N=C(c2ccc3c(c2)OCO3)CC1c1ccco1 (stereo not given)	.	.	.	.	11	.
O=C1C2CCCCC2C(=O)N1c1ccc(NC2CCN(Cc3ccccc3)CC2)c([N+](=O)[O-])c1 (stereo not given)	0	14	16	4	31	.
CCN1CCN(C(c2cccs2)C(C)NC(=O)c2cccc(OC)c2)CC1 (stereo not given)	12	9	5	-5	-4	.
Cc1cc(/C=C(\C#N)C(=O)Nc2ccccc2F)c(C)[nH]1	33*	22	-8	0	7	-3
SMILES	CCHF vOTU inh-1	DUSP3 inh	Mtb hypoxia rep	SARS 3CLpro inh	SSB-PriA inh	CCHF vOTU inh-2
O=C(NC1=C(Nc2ccc(F)cc2)C(=O)c2ccccc2C1=O)c1ccc(Cl)cc1	35*	-8	-17	7	9	58*
Cn1c(=O)oc2ccc(S(=O)(=O)NCc3cccnc3-c3cccs3)cc21	.	.	.	.	-10	.
CCN(c1ccc(OC)cc1)S(=O)(=O)c1cc(-c2cc(C)no2)ccc1C(C)C	16	4	-6	0	2	.
COc1ccc(CNC(=O)C(=O)Nc2cc(N3CCCS3(=O)=O)ccc2OC)cc1	.	.	.	.	-11	.
COC(=O)[C@]12C[C@H](CC(=O)NCc3cccc(C(F)(F)F)c3)C(=O)N(Cc3ccccc3)C1=C[C@H](C(C)C)O[C@@H]2C1CC1	41*	.	.	.	.	-4
CCCCCCCCCCCCCCCC[n+]1ccccc1	38*	.	14	.	-2	37*
CCN(CC)c1ccc(N=Cc2c(O)n(-c3ccccc3)c(=O)[nH]c2=O)cc1	30*	-8	6	-1	3	-20
COC(=O)C1=C(C)N(Cc2ccc(C(F)(F)F)cc2)C(=NCc2ccc(OC)cc2)NC1c1ccccc1 (stereo not given)	30*	.	.	.	.	-1
COc1cccc(C(=O)Nc2nonc2-c2ccc(Cl)cc2)c1	.	.	.	.	-13	.
O=C(CSc1ccc(F)cc1)NC[C@H](O)c1ccoc1	.	.	.	.	-9	.
O=c1c(O)c(-c2ccc(O)cc2)oc2cc(O)cc(O)c12	31*	.	.	.	8	-2
COc1cccc(-c2nc(CS(=O)(=O)CC(=O)NCCCN3CC(C)CC(C)C3)c(C)o2)c1 (stereo not given)	-5	106	11	-5	8	.
CS(=O)(=O)c1ccc(Nc2nc(C(=O)NCC3CCCCC3)cs2)cc1	.	.	.	.	-6	.
CCOC(=O)c1sc(N2C(=O)C(O)=C(C(=O)c3ccco3)C2c2cccc(Cl)c2)nc1C (stereo not given)	42*	5	.	4	.	1
Cc1cnc(NC(=O)C2CCCN(c3cc(-n4cncn4)ncn3)C2)s1 (stereo not given)	.	.	.	.	-5	.
O=C(N/N=C\c1c(O)ccc2ccccc12)c1ccc(O)cc1	-2	28	.	-5	.	.
COc1ccc(/C=C/c2ccc3c(Br)ccc(O)c3n2)cc1	3	.	1	1	-7	.
Nc1cc(S(=O)(=O)O)cc([N+](=O)[O-])c1O	31*	30	-6	3	8	9
O=C(CCS(=O)(=O)c1ccc(Cl)cc1)Nc1nnc(Cc2ccc3c(c2)OCO3)o1	.	.	.	.	-17	.
CC1(C)Cc2c(cnn2-c2ccc(F)cc2)C(NC(=O)c2ccco2)C1 (stereo not given)	1	33	-2	-6	-1	.
Cc1onc(-c2ccccc2)c1C(=O)N/N=C/c1ccc([N+](=O)[O-])c(O)c1	5	-19	.	-5	.	.
CC(=O)c1cc(Cl)ccc1OC(=O)c1ccco1	7	24	4	-2	-18	.
CC1Cc2ccccc2N1C(=O)COC(=O)c1ccc([N+](=O)[O-])o1 (stereo not given)	39*	.	16	.	9	10
O=C1C(=O)N(CCCn2ccnc2)C(c2ccc(Cl)cc2)/C1=C(\O)c1ccc2c(c1)OCCO2 (stereo not given)	48*	-14	-10	-5	.	-12
CN(C)C=Nc1c(C(=O)c2ccccc2)sc2nccc(N(C)C)c12	30*	0	-6	-6	-10	-2
N#Cc1c(N)n(-c2ccccc2N)c2nc3ccccc3nc12	65*	-8	9	4	-9	65*
